Inconclusive results are not listed. Active and inactive are the calls of the source. The calls were made as follows, unless noted: active = hit-call score of the fitted dose curve at least 0.9, where 1 is the maximum; inactive = score below 0.9.

Experiment [1] in a line: BSK_BT_PBMCCytotoxicity: PBMC Cytotoxicity Assessment in the BioMAP Diversity Plus: BT Assay (AID 2284225).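 Also: PBMC viability measured by Alamar Blue dye reduction fluorescence.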 The settings on record: primary human B cells with PBMC. In a few lines:
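Viability by Alamar Blue reduction (6 h, ex/em 546/580 nm) after 90 h culture of SEB/TSST-1-activated PBMC (20 ng/mL each) given compound 1 h before activation. DMSO served as baseline for curve fitting.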

Read-out in experiment [2]: Secreted IgG (sIgG), gene 3500
Nature of the experiment: BSK_BT_sIgG: BioMAP Diversity Plus: BT Assay for Secreted IgG (sIgG) Biomarker Activity (AID 2284226). Conditions: primary human B cells with PBMC. In a few lines: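 Cells (B cells with peripheral blood mononuclear cells) are dosed, cultured 24 h, then supernatant IgG is measured by ELISA. DMSO serves as negative control; curves are fitted for signal increase.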

The nature of experiment [3]: BSK_BT_Bcell_Proliferation: Viability Assessment in the BioMAP Diversity Plus: BT Assay for B cell Proliferation (AID 2284227). Conditions: primary human B cells with PBMC. In outline: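 Human B cells co-cultured with PBMC were dosed with test chemicals and relative cell number was quantified by SRB staining at 72 h. Cells were fixed in 10% TCA, stained with 0.1% SRB and read at 560 nm. Activity was fitted in the positive direction against DMSO.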

Read-out in experiment [4]: Interleukin 6 (IL6), IL6 (gene 3569)
Nature of the experiment: BSK_BT_xIL6: BioMAP Diversity Plus: BT Assay for Interleukin 6 (IL6) Biomarker Activity (AID 2284228). The settings on record: primary human B cells with PBMC. In outline:
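Human B cell/PBMC co-culture; secreted IL-6 quantified by Luminex xMAP 24 h after chemical dosing, fitted relative to DMSO. Parallel PBMC viability by Alamar Blue after 1 h pretreatment, 20 ng/mL SEB and TSST-1, 90 h incubation.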

Read-out in experiment [5]: Interleukin 17A (IL17A), IL17A (gene 3605)
Briefly: BSK_BT_xIL17A: BioMAP Diversity Plus: BT Assay for Interleukin 17A (IL17A) Biomarker Activity (AID 2284229). Conditions: primary human B cells with PBMC. In a few lines: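 Co-culture of human B cells and PBMC, dosed for 24 h in 96-well format. Secreted IL-17A measured with Luminex xMAP; gain-direction fitting against DMSO as baseline.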

Read-out in experiment [6]: Tumor necrosis factor (Homo sapiens) (UniProt P01375)
Nature of the experiment: BSK_BT_xTNFa: BioMAP Diversity Plus: BT Assay for Tumor necrosis factor alpha (TNF-alpha) Biomarker Activity (AID 2284230). The settings on record: primary human B cells with PBMC. In outline: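 B cells with PBMC in co-culture, dosed and sampled at 24 h; secreted TNF-alpha measured by Luminex xMAP bead assay. Activity fitted in the gain direction against DMSO as negative control and baseline.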

Read-out in experiment [7]: Vascular cell adhesion molecule 1 (VCAM1), VCAM1 (gene 7412)
Nature of the experiment: BSK_MyoF_VCAM1: BioMAP Diversity Plus: MyoF Assay for Vascular cell adhesion molecule 1 (VCAM1) Biomarker Activity (AID 2284231). Conditions: primary human lung fibroblasts. In outline:
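Primary human lung fibroblasts (BioMAP MyoF system) dosed with chemical, VCAM-1 measured by ELISA 24 hours later. Fitted in the positive direction against DMSO; parallel SRB staining assessed cytotoxicity.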

The nature of experiment [8]: CCTE_Mundy_HCI_Cortical_Synap_Neur_Matur_SynapseCount: CCTE's Synaptogenesis and Neurite Maturation Assay in rat cortical cells for Synapse Count, Mundy Lab (AID 2284218). In outline: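 Cells were plated, allowed 2 hr to attach, treated with AraC at DIV 5, then exposed to chemicals from DIV 7 until DIV 12. After fixation and MAP2/synaptophysin immunolabelling, synapses per neuron were quantified by automated imaging against DMSO.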

Experiment [9] is described as follows: CCTE_Mundy_HCI_Cortical_Synap_Neur_Matur_NeuriteCount: CCTE's Synaptogenesis and Neurite Maturation Assay in rat cortical cells for Neurite Count, Mundy Lab (AID 2284222).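 Also: exposure from day 7 to day 12 in vitro with readout at day 12.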 In a few lines: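 Rat primary cortical cells; AraC added at DIV 5, chemicals dosed with media change at DIV 7 through DIV 12. MAP2/synaptophysin/Hoechst immunostaining, high-content imaging of neurite number; fitted relative to DMSO.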

Experiment [10] in a line: CCTE_Mundy_HCI_Cortical_Synap_Neur_Matur_CellBodySpotCount: CCTE's Synaptogenesis and Neurite Maturation Assay in rat cortical cells for Cell Body Spot Count, Mundy Lab (AID 2284223). In a few lines:
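Primary rat cortical cultures, AraC added at DIV 5; dosed DIV 7 through DIV 12 […]. Fixed, stained for MAP2 and synaptophysin with Hoechst; cell body-associated synaptophysin puncta per neuron counted by high-content imaging, loss vs DMSO.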

The nature of experiment [11]: CCTE_Mundy_HCI_hNP1_Pro_ResponderAvgInten: CCTE's Proliferation Assay in human neuroprogenitor cells, Mundy Lab (AID 2284224; active = hit-call score of the fitted dose curve at least 0.9, where 1 is the maximum). In outline: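 Proliferation was scored as BrdU labelling intensity in human neural progenitors derived from WA09 embryonic cells, measured 26.25 hours after chemical dosing. Activity was fitted relative to DMSO.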
Experiment [12] in a line: UKN2_HCS_IMR90_cell_viability: Viability Assessment in the University of Konstanz (UKN) Leist Lab Neural Crest Cell Migration Assay in human induced IMR90 Pluripotent Stem Cells (UKN2) (AID 2284233).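 Also: cells exposed to compound for 24 h after a 24 h migration phase.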 In outline: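 After calcein-AM/Hoechst staining, viability is quantified by high-content fluorescence imaging, relative to DMSO, in iPSC (IMR90)-derived neural crest cells. Exposure lasts 24 h, starting after a 24 h migration period on PLO/laminin/fibronectin coating.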

Experiment [13] can be described thus: CCTE_Mundy_HCI_Cortical_NOG_NeuronCount: CCTE's Neurite Outgrowth Assay in rat cortical cells for Neuron Count, Mundy Lab (AID 2284236; active = hit-call score of the fitted dose curve at least 0.9, where 1 is the maximum;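 also: neurons counted by imaging betaIII-tubulin and Hoechst stained cortical cells; cells exposed to compound for about 48 hours before fixation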). In outline: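 Read-out: neuron number by high-content imaging of betaIII-tubulin (Alexa Fluor-488) and Hoechst-labelled rat primary cortical cells.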
The nature of experiment [14]: TAMU_PeakParms_SingleDonor1434_Chronotropy: Texas A&M University (TAMU) 1.5-hr Human Induced Pluripotent Stem Cell (iPSC)-derived Cardiomyocytes Calcium (Ca+2) Flux Assay for Cardiotoxicity: Chronotropy (changes in peak frequency) (AID 2284217). The settings on record: actives raise or lower the signal. In outline: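 iPSC-derived cardiomyocytes (single donor 1434) dosed at 0.2, 1, 10 and 100 uM in 0.5% DMSO for 1.5 h at 37C; Ca2+ dye fluorescence gave average beat frequency. Zero-beat points removed; bidirectional fit versus DMSO, POD as EC05.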

The nature of experiment [15]: CCTE_Mundy_HCI_hN2_NOG_NeuriteCount: CCTE's Neurite Outgrowth Assay in human hN2 cells for Neurite Count, Mundy Lab (AID 2284219; active = hit-call score of the fitted dose curve at least 0.9, where 1 is the maximum). In a few lines:
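In this morphology assay, hNP1-derived neurons received test chemical 2 h post-plating and were fixed two days later in warm paraformaldehyde/sucrose containing Hoechst 33342. Neurites, labelled by rabbit anti-βIII-tubulin (1:800) and Alexa Fluor-488 (1:500), were counted automatically.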

Experiment [16] in a line: CCTE_Mundy_HCI_hN2_NOG_NeuriteLength: CCTE's Neurite Outgrowth Assay in human hN2 cells for Neurite Length, Mundy Lab (AID 2284220; active = hit-call score of the fitted dose curve at least 0.9, where 1 is the maximum). In a few lines: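 Plate hNP1-derived neurons, then add chemical 2 h later as a 1/10 dilution. Stain with anti-βIII-tubulin then Alexa Fluor-488 secondary, and image automatically to measure neurite length.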
Experiment [17] in a line: CCTE_Mundy_HCI_hN2_NOG_NeuronCount: CCTE's Neurite Outgrowth Assay in human hN2 cells for Neuron Count, Mundy Lab (AID 2284221; active = hit-call score of the fitted dose curve at least 0.9, where 1 is the maximum). In a few lines:
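Read-out is the number of betaIII-tubulin-positive neurons imaged by automated high-content analysis, with DMSO as negative control.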

Experiment [18] can be described thus: UKN4_HCS_LUHMES_cell_viability: Viability Assessment in the University of Konstanz (UKN) Leist Lab Neurite Outgrowth Assay in human LUHMES cells (UKN4) (AID 2284232). In a few lines: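 Cells switched to differentiation medium at day 0, replated on day 2 in medium lacking cAMP and GDNF, and compound-treated once attached. Live staining began 23.5 h later, imaging followed at 24 h.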

Experiment [19] can be described thus: TAMU_HCS_1.5hr_SingleDonor1434_Cytotoxicity: Cytotoxicity Assessment using High-content Screening (HCS) Fluorescent Imaging for the Texas A&M University (TAMU) 1.5-hr Human Induced Pluripotent Stem Cell (iPSC)-derived Cardiotoxicity Assay (AID 2284234; active = hit-call score of the fitted dose curve at least 0.9, where 1 is the maximum). In a few lines: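 Nuclear counts from Hoechst 33342 imaging define cytotoxicity here, with EC10 (10% cell-count loss relative to DMSO) as point of departure. iPSC cardiomyocytes received 0.2-100 uM test chemical in 0.5% DMSO for 1.5 h at 37 C.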

The nature of experiment [20]: TAMU_PeakParms_SingleDonor1434_QT: Texas A&M University (TAMU) 1.5-hr Human Induced Pluripotent Stem Cell (iPSC)-derived Cardiomyocytes Calcium (Ca+2) Flux Assay for Cardiotoxicity: QT (decay-rise ratio) (AID 2284235; active = hit-call score of the fitted dose curve at least 0.9, where 1 is the maximum). In outline:
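Decay/rise ratio of calcium-flux fluorescence scored after 90 min exposure (37C) of donor 1434 iPSC cardiomyocytes to 0.2–100 uM (0.5% DMSO). Beat-cessation and severe-notch points removed; POD is EC05, a 5% rise over DMSO.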

Tumor necrosis factor (Homo sapiens), sequence (P01375 whole entry, looked up): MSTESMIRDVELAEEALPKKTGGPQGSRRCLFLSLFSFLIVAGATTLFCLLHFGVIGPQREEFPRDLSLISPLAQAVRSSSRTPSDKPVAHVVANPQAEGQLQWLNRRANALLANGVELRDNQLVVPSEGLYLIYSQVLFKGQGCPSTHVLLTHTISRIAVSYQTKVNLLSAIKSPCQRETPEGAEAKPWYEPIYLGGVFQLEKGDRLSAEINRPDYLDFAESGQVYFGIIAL

Turning to `CC(=O)C1(C)CC2=C(CCCC2(C)C)CC1C` (configuration not stated), the AC50 in experiment [1] is 31.9 µM (active); in [2] it was 28.8 µM (active); in [3], 34.7 µM (active); in [4], 28.5 µM (active); in experiment [5], 26 µM (active); in [6], 30.3 µM (active). In addition, the AC50 in experiment [7] was 12.1 µM (active).

As to `CS(=O)(=O)c1ccc(C2=C(c3ccccc3)C(=O)OC2)cc1`, the result in experiment [1], in [2], in experiment [3], in [4], in experiment [5] and in experiment [6] was inactive. For the same compound, the outcome in experiment [7] was inactive.

As for `C=C(C)[C@H]1CC=C(C)C(=O)C1`, the result in experiment [1], in [2], in experiment [3], in [4], in experiment [5] and in [6] was inactive. Moreover, the result in experiment [7] was inactive.

Turning to `CCCCN(CCCC)C(=O)N(CCCC)CCCC`, the AC50 is 32.8 µM (active) in experiment [1]; 14.6 µM (active) in experiment [2]; 31.4 µM (active) in experiment [3]; 29 µM (active) in experiment [4]; 14.5 µM (active) in experiment [5]; 30.3 µM (active) in [6]. In addition, the AC50 in [7] was 10.5 µM (active).

Take `O=C1OC[C@H](Cc2cccc(O)c2)[C@H]1Cc1cccc(O)c1`: the result in experiment [1], in experiment [2], in experiment [3], in experiment [4], in [5] and in experiment [6] was inactive. The result in experiment [7] was inactive.

Take `c1ccc2cc(Nc3ccc(Nc4ccc5ccccc5c4)cc3)ccc2c1`: the outcome in experiment [1], in experiment [2], in experiment [3], in experiment [5], in experiment [6] and in [7] was inactive. The AC50 in experiment [4] is 1.12 µM (active).

Take `c1ccc(Oc2ccccc2)cc1`: the outcome in [1], in [2], in experiment [3], in [4], in experiment [5] and in [6] was inactive. Further, the outcome in experiment [7] was inactive.

Take `CCCCOC(=O)CCCCCCCC(=O)OCCCC`: the outcome in [1], in experiment [2], in [3], in experiment [4], in experiment [5] and in experiment [6] was inactive. Further, the result in experiment [7] was inactive.

With `COCCOCCOCCO`, the compound was classed as inactive in experiment [8], in experiment [9], in experiment [10], in experiment [11], in experiment [12] and in experiment [13].

For the compound `Oc1c(Cl)cc(Cl)c(Cl)c1Cc1c(O)c(Cl)cc(Cl)c1Cl`, the result in [14], in experiment [9], in experiment [11], in experiment [4] and in experiment [20] was inactive. Besides, the AC50 in [8] is 13.1 µM (active); in experiment [15], 1.42 µM (active); in [16], 1.38 µM (active); in [17] it was 1.4 µM (active); in experiment [10], 9.92 µM (active); in [1], 20 µM (active). The concentration at half-maximal activity (AC50) in experiment [2] was 0.993 µM (active); in experiment [3], 12.6 µM (active); in experiment [5], 2.48 µM (active); in experiment [6], 15.2 µM (active); in [7] it was 0.555 µM (active); in experiment [18], 18.3 µM (active). The values for the AC50 in experiment [12], in experiment [19] and in experiment [13] were 3.18 µM (active), 14.9 µM (active) and 50 µM (active), respectively.

The record behind these values is PubChem BioAssay (EPA / NIEHS).
